The whole screen tested about 2,300 compounds, of which about 330 (14%) showed activity. Only a sample is shown. Unmarked numbers belong to inactive results.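 Rule for the calls: active = median modified Z-score above 1.96; inactive = 1.96 or below.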

The subject of the experiment is HepG2 Srxn1-GFP reporter cells (+30 nM CDDO-Me). As to the kind of experiment: Srxn1-GFP intensity median modified Z-score relative to plate median; higher = stronger NRF2 / oxidative stress reporter activation, active = hit call of the paper. Particulars: 10 µM; exposure time: 24h. An outline of the steps: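 Values give the median, over replicates, of the modified Z-score of GFP intensity on each plate. HepG2 Srxn1-GFP BAC reporter cells were co-treated for 24 h with an NRF2 activator at 30 nM and compound at 10 μM (≤0.1% DMSO) in three replicate plates, then analysed per cell for cytoplasmic GFP on confocal images with at least 100 cells. Scaling used 1.4826 × median absolute deviation.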
Turning to `COc1ccc2c3c([nH]c2c1)C(C)=NCC3` [euspeclibcmpd2276], the “Srxn1-GFP intensity median modified Z-score” value is 66 (active).
Then `CC1=NCCc2c1[nH]c1cc(O)ccc21` [euspeclibcmpd2357], with 7.71 (active).
Under `Cl[C@H]1[C@H](Cl)[C@@H](Cl)[C@@H](Cl)[C@H](Cl)[C@H]1Cl` [euspeclibcmpd969] stands 0.0503.
Under `CC1C(=O)O[C@@H]2O[C@]3(C)CC[C@H]4[C@H](C)CC[C@@H]1[C@@]24OO3` (some centres not stated) [euspeclibcmpd1110] stands 0.987; under `CC(=O)O[C@@H]1C2CC[C@@H]3C1(C[C@@H](O)[C@@]1(O)[C@@H](C[C@H](O)C1(C)C)[C@]3(C)O)C[C@@]2(C)O` (some centres not stated) [euspeclibcmpd2325], -0.506.
Take `CC(C)(C#N)O[C@@H]1O[C@H](CO)[C@@H](O)[C@H](O)[C@H]1O` [euspeclibcmpd1356]: the “Srxn1-GFP intensity median modified Z-score” value was 0.0487.
Then `CC1C[C@H](C)C[C@H]([C@H](O)CC2CC(=O)NC(=O)C2)C1=O` (some centres not stated) [euspeclibcmpd437], with -0.201; and `C=C[C@H]1C[N@]2CC[C@H]1C[C@@H]2[C@H](O)c1ccnc2ccccc12` [euspeclibcmpd2140], with 0.321.
In the case of `Cc1nc(=N)c(CNC(=O)N(CCCl)N=O)c[nH]1` [euspeclibcmpd1167], the “Srxn1-GFP intensity median modified Z-score” value is -0.0324.
Then `N=C(N)NN` [euspeclibcmpd930], with -0.0849; and `CC[C@H]1CN2CCc3cc(OC)c(OC)cc3C2C[C@@H]1CC1NCCc2cc(OC)c(OC)cc21` (some centres not stated) [euspeclibcmpd109], with -1.21.
`CN1CC(C(=O)N[C@]2(C)O[C@@]3(O)C4CCCN4C(=O)C(Cc4ccccc4)N3C2=O)=CC2c3cccc4[nH]cc(c34)CC21` (some centres not stated) [euspeclibcmpd823]: the “Srxn1-GFP intensity median modified Z-score” value was 113 (active).
Under `CC[C@@H](CO)NC(=O)C1=CC2c3cccc4c3c(cn4C)C[C@H]2N(C)C1` (some centres not stated) [euspeclibcmpd522] stands -0.363; under `CCC(CO)NC(=O)C1=CC2c3cccc4[nH]cc(c34)CC2N(C)C1` (configuration not stated) [euspeclibcmpd1928], -0.0083.
Consider `CC(C)CC1C(=O)N2CCC[C@H]2[C@@]2(O)O[C@](NC(=O)C3=CC4c5cccc6[nH]c(Br)c(c56)CC4N(C)C3)(C(C)C)C(=O)N12` (some centres not stated) [euspeclibcmpd39], for which the “Srxn1-GFP intensity median modified Z-score” value was 23.2 (active).
Turning to `CC(CO)NC(=O)C1=CC2c3cccc4[nH]cc(c34)CC2N(C)C1` (configuration not stated) [euspeclibcmpd113], the “Srxn1-GFP intensity median modified Z-score” value is 0.556.
Then `CN1CC(C(=O)N[C@]2(C)O[C@@]3(O)[C@@H]4CCCN4C(=O)C(Cc4ccccc4)N3C2=O)C[C@@H]2c3cccc4[nH]cc(c34)C[C@H]21` (some centres not stated) [euspeclibcmpd97], with -0.0377.
Then `CC(NC(C)(C)C)C(=O)c1cccc(Cl)c1` (configuration not stated) [euspeclibcmpd657], with -0.376.
Under `CC(=O)Oc1ccc(/C=C/c2cc(OC(C)=O)cc(OC(C)=O)c2)cc1` [euspeclibcmpd1618] stands 1.59; under `CC(=O)NC1CCSC1=O` (configuration not stated) [euspeclibcmpd1125], 0.231.
Take `CCOP(=S)(OCC)Oc1cc(C)nc(C(C)C)n1` [euspeclibcmpd706]: the “Srxn1-GFP intensity median modified Z-score” value is -0.234.
As for `C=CCc1cc(OC)c2c(c1OC)OCO2` [euspeclibcmpd1480], the “Srxn1-GFP intensity median modified Z-score” value was -0.404.
Under `N=c1cc[nH]cc1` [euspeclibcmpd895] stands -0.471.
Under `Cc1cc(C(C#N)c2ccc(Cl)cc2)c(Cl)cc1NC(=O)c1cc(I)cc(I)c1O` (configuration not stated) [euspeclibcmpd694] stands 9.76 (active).
Under `CN(C)C1C(=O)C(C(N)=O)C(=O)[C@@]2(O)C(=O)C3C(=O)c4c(O)cccc4[C@@](C)(O)[C@H]3[C@H](O)[C@@H]12` (some centres not stated) [euspeclibcmpd225] stands -0.444.
As for `CC(=O)O[C@@H]1CC[C@]2(C)C3CC[C@]4(C)C(=O)CCC4C3CC[C@H]2C1` (some centres not stated) [euspeclibcmpd1810], the “Srxn1-GFP intensity median modified Z-score” value is 0.269.
Then `Cc1nc(=O)c(C[n+]2csc(CCO)c2C)c[nH]1` [euspeclibcmpd1800], with 0.155; and `CCCCCC1C(=O)O[C@H](C)C(NC(=O)c2cccc(NC=O)c2O)C(=O)O[C@@H](C)[C@@H]1OC(=O)CC(C)C` (some centres not stated) [euspeclibcmpd1446], with 39.4 (active).
Then `C[C@]12C=CC(=O)CC1=CCC1C2CC[C@]2(C)C(=O)CCC12` (some centres not stated) [euspeclibcmpd1581], with -0.0301; and `N#CC(=Cc1ccc(O)cc1)C(=O)O` [euspeclibcmpd1768], with -0.146.
Then `CC[C@H](c1cccc(O)c1)[C@@H](C)CN(C)C` [euspeclibcmpd2238], with -0.41; and `O=C1C(Cl)=C(Cl)C(=O)C(Cl)=C1Cl` [euspeclibcmpd1739], with 25.8 (active).
`C=CCN=C=S` [euspeclibcmpd920]: the “Srxn1-GFP intensity median modified Z-score” value was 0.0414.
Under `Cc1ccc(/N=C/N(C)/C=N/c2ccc(C)cc2C)c(C)c1` [euspeclibcmpd739] stands 0.115; under `CC1=C2CCC3C(CC[C@]4(C)C(=O)CCC34)[C@@]2(C)CCC1=O` (some centres not stated) [euspeclibcmpd1163], -0.15; under `CN[C@@H]1[C@@H](O)C(OC2[C@@H](N)C[C@@H](N)[C@H](O[C@H]3O[C@H](C(C)O)[C@@H](O)[C@H](O)[C@H]3N)[C@H]2O)OC[C@]1(C)O` (some centres not stated) [euspeclibcmpd1437], -0.354.
Then `COc1cc([C@@H]2c3cc4c(cc3[C@H](OC(C)=O)[C@H]3COC(=O)C23)OCO4)cc(OC)c1OC` (some centres not stated) [euspeclibcmpd2106], with 13.1 (active); and `COc1ccc2c(c1OC)C(=O)O[C@@H]2[C@H]1c2cc3c(cc2CCN1C)OCO3` [euspeclibcmpd2270], with 0.619; and `COc1cc([C@@H]2c3cc4c(cc3[C@H](O)[C@H]3COC(=O)C23)OCO4)cc(OC)c1OC` (some centres not stated) [euspeclibcmpd2203], with 11.5 (active).
Then `CN1CCc2cc3c(cc2C1O)OCO3` (configuration not stated) [euspeclibcmpd1021], with 0.455.
For the compound `COc1cc([C@@H]2c3cc4c(cc3[C@H](O)[C@H]3COC(=O)C23)OCO4)cc(OC)c1OC` (some centres not stated) [euspeclibcmpd2060], the “Srxn1-GFP intensity median modified Z-score” value is 27.1 (active).
For `NCc1cccnc1` [euspeclibcmpd1239], the “Srxn1-GFP intensity median modified Z-score” value was -0.224.
Under `CC(C)[N+](C)(CCC(C(N)=O)(c1ccccc1)c1ccccc1)C(C)C` [euspeclibcmpd164] stands 0.396.
Then `CC(C)c1cccc(C(C)C)c1O` [euspeclibcmpd699], with -0.02; and `C[C@]12CCC(=O)CC1=CC=C1C2CC[C@@]2(C)C1CC[C@@]2(O)CCC(=O)O` (some centres not stated) [euspeclibcmpd2339], with -0.283.
Under `CCC(C(=O)[C@H](C)[C@@H](O)[C@H](C)[C@@H]1O[C@@H]([C@@H](CC)C(=O)O)CC[C@@H]1C)[C@H]1OC2(C=C[C@@H](O)[C@]3(CC[C@@](C)([C@H]4CC[C@](O)(CC)[C@H](C)O4)O3)O2)[C@H](C)C[C@@H]1C` (some centres not stated) [euspeclibcmpd2084] stands 6.06 (active); under `CC(C)(C)NCC(O)c1cc(Cl)c(N)c(Cl)c1` (configuration not stated) [euspeclibcmpd1154], -0.331; under `CCC(N)C(O)c1ccc(O)c(O)c1` (configuration not stated) [euspeclibcmpd646], -0.33.
Take `CN1CC(CNC(=O)OCc2ccccc2)C[C@H]2c3cccc4c3c(cn4C)CC21` (some centres not stated) [euspeclibcmpd1151]: the “Srxn1-GFP intensity median modified Z-score” value is -0.466.
Turning to `COc1cc2c(c(OC)c1OC)-c1ccc(=O)c(O)cc1C(NC(C)=O)CC2` (configuration not stated) [euspeclibcmpd2248], the “Srxn1-GFP intensity median modified Z-score” value was -0.142.
Take `COc1cc2c(c(OC)c1OC)-c1ccc(OC)c(=O)cc1[C@@H](NC(C)=O)CC2` [euspeclibcmpd73]: the “Srxn1-GFP intensity median modified Z-score” value is 13.3 (active).
Under `CNC(=O)Oc1ccc2c(c1)[C@]1(C)CCN(C)[C@@H]1N2C` [euspeclibcmpd611] stands 0.455.
Under `C[C@H]1C[C@@H](O)[C@]2(O)[C@@]13CC(=O)OC[C@@]2(C)[C@](C)(O)C(=O)C3` [euspeclibcmpd1475] stands 0.639.
As to `COc1ccc(CN2CCNCC2)c(OC)c1OC` [euspeclibcmpd1198], the “Srxn1-GFP intensity median modified Z-score” value was 0.677.
Under `CCOC(=O)c1cncn1[C@H](C)c1ccccc1` [euspeclibcmpd826] stands -0.145; under `O=C(O)C1[O][Sb]2[O]C(=O)C([O]2)C(C(=O)O)[O][Sb]2[O]C(=O)C1[O]2` (configuration not stated) [euspeclibcmpd2437], 3.34 (active).
Under `CC(=O)OC1CN2CCC1CC2` (configuration not stated) [euspeclibcmpd385] stands -0.0983.
Then `O=[N+]([O-])C(Br)(CO)CO` [euspeclibcmpd2257], with 6.25 (active).
For the compound `COc1ccc(C(=O)O)cc1OC` [euspeclibcmpd2003], the “Srxn1-GFP intensity median modified Z-score” value is -0.455.
As to `C[C@]12CC[C@H](O)CC1=CCC1C2CC[C@]2(C)C(=O)CC[C@@H]12` (some centres not stated) [euspeclibcmpd1201], the “Srxn1-GFP intensity median modified Z-score” value is -0.236.
Under `OCC(O)[C@H]1O[C@@H]2O[C@H](C(Cl)(Cl)Cl)O[C@@H]2[C@H]1O` (some centres not stated) [euspeclibcmpd1184] stands 0.0668.
In the case of `O=C(NC(=O)c1c(F)cccc1F)Nc1cc(Cl)c(OC(F)(F)C(F)C(F)(F)F)cc1Cl` (configuration not stated) [euspeclibcmpd1213], the “Srxn1-GFP intensity median modified Z-score” value was 13.1 (active).
Then `CCC1(CC)C(=O)NC(=S)NC1=O`, with 1.23; and `CC1=CC(=O)c2c(O)cccc2C1=O` [euspeclibcmpd1444], with 67.7 (active).
Turning to `O=C1C=CC(=O)c2c(O)cccc21` [euspeclibcmpd1492], the “Srxn1-GFP intensity median modified Z-score” value is 0.761.
For the compound `CC1(C)C2CC(=O)[C@]3(C)C(CC[C@@]4(C)[C@H](c5ccoc5)OC(=O)C5O[C@]543)[C@@]2(C)C(=O)C[C@H]1O` (some centres not stated) [euspeclibcmpd1592], the “Srxn1-GFP intensity median modified Z-score” value is -0.255.
Under `N#Cc1[nH]n(-c2c(Cl)cc(C(F)(F)F)cc2Cl)c(=N)c1[S+]([O-])C(F)(F)F` (configuration not stated) [euspeclibcmpd821] stands -0.323.

(Values after the supplement of paper PMC10498489.)
